# Source: PubChem (Sanford-Burnham Center for Chemical Genomics)
# Sampled rows, rich in hits. Any-hit rate of the full collection: about 2.6%.
# eIF4H inh: inhibitors of RNA binding by human eIF4H. Q15056. eIF4H fluorescence polarization binding assay. inhibition, % at 35 µM. 290,000 compounds, 0.94% hits. AID 2012;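 note: calls also rest on retests at 20 µM and on dose response follow-up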
# PABP1 MLLE inh: inhibitors of microRNA-mediated deadenylation, human PABP1 MLLE binding; 360,000 compounds, 0.36% hits; inhibition, % at 20 µM; AID 588489; GST-MLLE / FITC-PAM2 fluorescence polarization; in the data active = inhibition above about 35%, passing the limit was not always enough;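 note: plate controls were DMSO wells with GST-MLLE for no effect and wells lacking GST-MLLE protein for full effect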
# PABP FP inh: blocks human PABP binding to poly(A) RNA; 290,000 compounds, 1% hits; fluorescence polarization; P11940; calls only at 35 µM; AID 2014;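 note: calls also rest on retests at 20 µM and on dose response follow-up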
# A3A deaminase: human APOBEC3A DNA deaminase inhibition; P31941; recombinant A3A, FAM/TAMRA ssDNA deamination fluorescence; inhibition, % at 20 µM; 330,000 compounds, 0.41% hits;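 active = at least 40% inhibition at 20 µM here, with at most 30% in a related deaminase screen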;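 note: plate controls were A3A with DMSO for no effect and wells lacking A3A enzyme for full effect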
# Target sequence (P31941 whole entry, looked up): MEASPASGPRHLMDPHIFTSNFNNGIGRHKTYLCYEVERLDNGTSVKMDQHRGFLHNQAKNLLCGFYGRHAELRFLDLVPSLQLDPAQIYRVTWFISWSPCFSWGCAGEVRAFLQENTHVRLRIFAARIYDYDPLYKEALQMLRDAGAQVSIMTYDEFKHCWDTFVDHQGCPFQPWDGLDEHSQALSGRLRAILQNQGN
# A3G deaminase: blocks human APOBEC3G single-stranded DNA deamination. 330,000 compounds, 0.28% hits. inhibition, % at 20 µM. recombinant A3G, ssDNA deamination FAM/TAMRA fluorescence. Q9HC16;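 active = inhibition of at least 40% at 20 µM, with no more than 30% in the related APOBEC3A deaminase screen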;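 note: plate controls were DMSO wells with A3G for no effect and wells lacking A3G enzyme for full effect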
# PHOSPHO1 inh: blocks human PHOSPHO1 phosphatase activity. recombinant PHOSPHO1, absorbance phosphatase assay. inhibition, % at 13.3 µM. Q8TCT1. 290,000 compounds, 1.1% hits; in the data active = inhibition above about 60%
# Target sequence (Q8TCT1 whole entry, looked up): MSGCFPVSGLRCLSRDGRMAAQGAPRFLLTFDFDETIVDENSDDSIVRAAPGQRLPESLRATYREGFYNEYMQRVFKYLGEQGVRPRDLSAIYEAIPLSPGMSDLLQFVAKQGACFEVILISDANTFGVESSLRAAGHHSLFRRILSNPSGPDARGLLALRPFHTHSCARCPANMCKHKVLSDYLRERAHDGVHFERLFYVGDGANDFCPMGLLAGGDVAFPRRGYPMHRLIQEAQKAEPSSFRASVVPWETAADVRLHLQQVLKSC
# * hit, by the source's call; i = inactive; ? = inconclusive; . = no result shown; + = active, no number. Unless noted, the rule behind the calls is not given here.
SMILES,eIF4H inh,PABP1 MLLE inh,PABP FP inh,A3A deaminase,A3G deaminase,PHOSPHO1 inh
O=C(NNC(=O)c1cc(-c2ccco2)nc2ccccc12)c1ccccc1,24.0,11.9,i,-6.8,1.6,-77.7
O=c1c2c([N+](=O)[O-])cc([N+](=O)[O-])cc2nc2ccccn12,81.7*,-4.3,+,6.0,8.1,13.5
CCOC(=O)CNC(c1ccccc1)c1cc(Br)ccc1NC(=O)CCN1CCOCC1 (stereo unspecified),3.4,4.0,i,-2.4,-3.0,3.2
COC(=O)C1=CO[C@@H](O[C@@H]2O[C@H](CO)[C@@H](O)[C@H](O)[C@H]2O)C2C1C=C[C@@]2(O)CO (stereo partly specified),.,-22.8,.,-3.6,-5.6,.
O=C(NNC(=O)c1ccccc1F)c1cccc(S(=O)(=O)N2CCc3ccccc32)c1,.,-9.3,.,-1.0,-6.5,.
Cn1c(CNc2ccccc2O)nc2ccccc21,86.4*,2.1,+,-0.3,-9.5,-2.3
COc1ccccc1OCCC(=O)O,+,-4.1,+,-9.2,-3.9,-1.7
CC1=NOC(=O)/C1=C\c1ccc(-c2ccc(Br)cc2)o1,17.6,-21.2,i,.,.,4.1
CC(C)(C)c1ccc(-c2n[nH]c(=S)n2C2CCCC2)cc1,-3.0,-4.9,i,-3.8,-0.1,90.9*
COC(=O)[C@@]1(Cc2ccc(F)cc2)[C@@H]2[C@@H](CC(=O)[C@H]2CC(=O)C(=O)N(C)C)CN1C(=O)c1ccccc1,71.4*,-6.2,+,-2.4,-2.0,-1.4
CCc1nnc(NC(=O)CSc2nnc(COc3cccc(C)c3)o2)s1,-5.3,-20.4,i,1.9,0.5,87.5*
COc1ccc(-n2c(COc3ccccc3)nnc2SCC(N)=O)cc1,2.2,-89.6,i,-0.5,-1.5,71.5*
O=C(C1=NN(c2ccccc2)C2C(=O)N(c3cccc(Cl)c3)C(=O)C12)c1ccccc1 (stereo unspecified),?,7.4,+,.,.,-0.8
COc1ccc(NS(=O)(=O)c2cccc(C(=O)N/N=C/c3ccccn3)c2)cc1,-1.9,2.6,i,-6.4,-6.2,2.5
CCN1CCN(c2ccc(N3CCN(S(=O)(=O)c4cccc([N+](=O)[O-])c4)CC3)nn2)CC1,.,-0.6,.,.,.,.
N#CC(c1nc2ccccc2nc1OCCO)S(=O)(=O)c1ccccc1 (stereo unspecified),0.7,7.8,i,2.1,-1.3,-29.1
CC(=O)Nc1ccccc1OCC(=O)c1cc(C)n(Cc2cccs2)c1C,-14.0,9.2,i,-4.7,-6.6,-10.2
O=C1CCN(Cc2ccc([N+](=O)[O-])cc2)CCN1CCO,-9.3,12.1,i,-3.3,-8.3,-52.4
Cc1cc(SCC(=O)NC(=O)NCc2ccco2)nc2ccccc12,-6.2,7.0,i,-0.1,3.0,26.1
NC1CCCCC1N=Cc1c(O)n(CCc2ccc(F)cc2)c(=O)[nH]c1=O (stereo unspecified),-0.6,-7.0,i,.,.,5.6
C=CCn1c(N)c(C(=O)N2CCOCC2)sc1=S,3.0,16.8,i,-3.9,-6.9,-24.6
O=C(COc1ccccc1C(=O)N/N=C\c1ccc(O)c(O)c1)N/N=C/c1ccc(O)c(O)c1,74.3*,5.2,+,-1.9,-0.2,30.5
FC(F)(F)c1cccc(CNC(=S)Nc2ccccc2)c1,-1.5,-27.5,i,2.2,-2.2,61.8*
S=C(Nc1cccc(Cl)c1)NC1CCCCC1,3.5,-14.7,i,-4.0,-8.3,42.0
Cc1ccc(-c2nc3ccccc3nc2-c2ccccc2)cc1,-4.4,-6.5,i,0.5,1.7,24.3
SMILES,eIF4H inh,PABP1 MLLE inh,PABP FP inh,A3A deaminase,A3G deaminase,PHOSPHO1 inh
COc1ccc(/C=C/C(=O)N/C(=C\c2ccco2)C(=O)NCCc2nc3ccccc3[nH]2)cc1,-8.2,-30.6,i,-1.5,-4.4,-11.7
CC(=O)NCCc1nc2ccccc2[nH]1,-0.7,-0.3,i,-0.1,-0.5,-3.0
Cc1cccc(S(=O)(=O)N2CN(Cc3ccco3)c3nc4ccccc4nc32)c1,53.9*,-10.7,+,-12.7,-2.4,55.6
COc1cc(C(=O)NCC(=O)N/N=C(C)\C=C\c2ccccc2)cc(OC)c1OC,3.2,16.1,i,-5.0,-6.2,-7.7
CS(=O)(=O)N(CC(=O)N/N=C/c1cccc2c1OCCO2)c1ccccc1Br,-0.4,4.1,i,-1.1,-0.3,60.1*
Cc1c(NC(=S)N/C(=N/S(=O)(=O)c2ccc(Cl)cc2)c2ccccc2)c(=O)n(-c2ccccc2)n1C,-4.5,19.7,i,0.3,-5.3,82.7*
CCNC(=S)N=Nc1c(O)[nH]c2ccc([N+](=O)[O-])cc12,14.9,44.6*,i,2.1,-2.8,-23.0
COc1ccc(-c2nc3n(n2)C(c2ccccc2Cl)C(C(N)=O)=C(C)N3)cc1 (stereo unspecified),-4.0,2.6,i,-1.9,-6.6,2.1
CCN(CC(=O)Nc1c(F)cccc1F)C(=O)Cn1[nH]c(=O)c2ccccc2c1=O,.,1.3,.,1.6,-4.6,.
Oc1cccc(C=NCc2ccccc2)c1O,90.3*,-1.5,+,13.3,6.5,7.1
CN(C)CCCNC(=O)c1ccc(=O)[nH]n1,91.1*,-4.2,+,-0.1,-4.1,28.9
CCOc1ccc(S(=O)(=O)Nc2cccc(C(=O)NCC(c3ccco3)N3CCCC3)c2)cc1 (stereo unspecified),.,-5.5,.,0.3,-0.8,.
Oc1cccc(NC(=S)N=Nc2c(O)[nH]c3ccccc23)c1,3.0,38.2*,i,3.5,-3.1,-2.6
COc1cnn(-c2ccc(Br)cc2)c(=O)c1SCc1ccccc1,1.5,-0.8,i,-2.1,-4.8,12.3
CCc1nnc(NC(=O)CSc2nnc(COc3ccccc3C)o2)s1,-3.7,-36.0,i,0.8,-3.1,97.1*
O=C(CSc1nnc(SCc2ccccc2)s1)N/N=C/C=C/c1ccco1,93.9*,-101.8,i,29.3,23.4,13.2
CN(Cc1ccc2c(c1)CCCN2C)C(=O)[C@H]1O[C@@H](n2ccc(=O)[nH]c2=O)[C@H](O)[C@@H]1O,.,47.1*,.,.,.,.
CCSc1nnc(NC(=O)C2CCN(C(=O)c3ccc(F)cc3)CC2)s1,.,3.9,.,4.3,0.0,.
COc1cccc(NC(=O)Cn2nnc(C(=O)NCc3ccc4c(c3)OCO4)c2N)c1,-9.3,-6.3,i,2.2,-2.1,20.7
N#Cc1ccccc1OCC(=O)N(Cc1nnc(-c2ccccc2Cl)o1)C1CC1,.,-16.2,.,-0.4,-5.0,.
COc1cccc(NC(=S)Nc2cc(C)cc(C)n2)c1,-4.5,45.3*,i,3.6,0.3,-5.9
COC(=O)CC1=C(C(=O)OC)C(c2ccncc2)C(C#N)=C(N)O1 (stereo unspecified),108.6,3.4,+,-4.7,-3.2,7.0
O=C1CCn2c1c(O)c1ccccc1c2=O,.,44.6*,.,.,.,.
Cc1nc2ncccn2c1-c1csc(NCc2ccco2)n1,72.9,24.6,+,-1.5,-3.8,23.0
